Records with an inconclusive call do not appear. Unmarked numbers belong to inactive results. The source made the active and inactive calls. Calls follow the shape of the dose curve; as a rule, active = well fitted cell-killing curve with a large enough effect; inconclusive = small, poorly fitted or top-dose-only effect, or effect the other way; inactive = flat fitted curve, though single readings scatter.
test: Cell Viability - LYMP2-003 (AID 965); conditions: LYMP2-003 lymphoblastoid cell viability; series mostly up to 92.2 µM; activity change, negative = cytotoxicity: at the top concentration;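 also: cells exposed to compounds for 24 h before reading; nearly all actives have a fitted effect of over 50% in size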;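 as to activity change, negative = cytotoxicity: 0% = DMSO only and full effect = 92 µM tetraoctylammonium bromide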
Description: NIH Chemical Genomics Center [NCGC]
NIH Molecular Libraries Screening Centers Network [MLSCN]
National Institutes of Environmental Health Sciences [NIEHS]
National Toxicology Program [NTP]
We have developed a 1536-well cell-based assay for quantitative high throughput screening (qHTS) against a number of cell lines to determine in vitro cytotoxicity of small molecules. This particular assay uses a human lymphoblastoid cell line (LYMP2-003) purchased from Coriell Institute for Medical Research.
NCGC Assay Protocol Summary:
The CellTiter-Glo luminescent cell viability assay (Promega) is a homogeneous method to measure the number of viable cells in culture. The end point readout of this assay is based on quantitation of intracellular ATP, an indicator of metabolic activity, using the luciferase reaction. Luciferase catalyzes the oxidation of beetle Luciferin to oxyluciferin and light in the presence of ATP. The luminescent signal is proportional to amount of ATP present.
Using the CellTiter-Glo luminescent cell viability assay, the amount of cellular ATP was measured in the lymphoblastoid cell line with complete culture medium following compound treatment for 24 hours. The assay was performed in opaque white Kalypsys 1536-well plates. In the screen, tetraoctylammonium bromide was used as positive control. Library compounds were measured for their ability to cause acute toxicity in the cell line, as reflected by a decrease in intracellular ATP levels, in a concentration-dependent manner. […] AC50 values were determined from concentration-response data modeled with the standard Hill equation.
qHTS protocol for CellTiter Glo lymphoblastoid cellular assay
[Step] [Parameter] [Value] [Description]
1. Reagent; 5 uL; 2500 lymphoblastoid cells/well
2. Time; 5 hr; 37 C incubation
4. Controls; 23 nL; Tetraoctylammonium bromide 6.4pM to 92 uM
5. Time; 24 hr; 37 C incubation
6. Reagent; 5 uL; CellTiter Glo reagent
7. Time; 30 min; Room Temperature
8. Detection; Luminescence; Viewlux plate reader
Keywords: cell viability, cytotoxicity, lymphoblastoid cell line, luminescence, NTPHTS, NTPHTS_NCGC, NIEHS, DSSTox, MLSMR, MLSCN, NIH Roadmap, qHTS, NCGC
Potency is read from the fitted curve at half-maximal effect.

Structure (SMILES)	activity change, negative = cytotoxicity [%]	Potency
NC(=Nc1ccccc1)Nc1ccccc1	-2.01	–
CN=C(NC#N)NCCSCc1nc[nH]c1C	27.1	–
COc1ccc(CN(CCN(C)C)c2ccccn2)cc1	-5.7	–
COc1cc(Cc2cnc(N)nc2N)cc(OC)c1OC	-3.73	–
Nc1nc(N)c2nc(-c3ccccc3)c(N)nc2n1	-10.8	–
NC(=O)N1c2ccccc2C=Cc2ccccc21	12	–
CCCCNC(=O)NS(=O)(=O)c1ccc(C)cc1	5.95	–
CCCCOCCOCCOCc1cc2c(cc1CCC)OCO2	2.56	–
O=c1[nH]c(=O)n([C@H]2C[C@H](O)[C@@H](CO)O2)cc1Br	16.6	–
Nc1ncn([C@@H]2O[C@H](CO)[C@@H](O)[C@H]2O)c(=O)n1	–	10 µM (active)
